Where “and” joins values, the source holds several entries; their conditions need not be identical. Equal values may be shown once. Inconclusive results are not listed. Calls of active or inactive are those of the source. Unless noted, calls follow the shape of the dose curve; as a rule, active = well fitted curve in the direction sought with a large enough effect; inconclusive = small, poorly fitted or top-dose-only effect, or another doubt; inactive = no such curve, though single readings can be large; an effect the other way counts as inactive or inconclusive.
Experiments:
[1] = Cell Viability - BJ (AID 421; calls by dose curve;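 also: potency is read from the fitted curve at half-maximal effect; cells exposed to compound for 40 hours at 37 °C before readout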); settings: BJ fibroblast viability, qHTS
Method in brief: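 Cytotoxicity in human BJ foreskin fibroblasts is scored as loss of cellular ATP after a 40-hour exposure, measured by luciferase luminescence. Controls are DMSO and 100 uM tamoxifen.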

[2] = Cell Viability - HepG2 (AID 433; calls by dose curve;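 also: potency is read from the fitted curve at half-maximal effect; potency for ATP loss meaning cytotoxicity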); settings: qHTS
Method in brief: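 Read-out is luciferase-based quantitation of cellular ATP as a measure of viable HepG2 cells after 40 h treatment at 37 °C. Signal decrease is scaled between DMSO-only and 100 uM tamoxifen controls, with AC50 fitted by the Hill equation.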

[3] = Cell Viability - MRC5 (AID 434; calls by dose curve;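 also: potency is read from the fitted curve at half-maximal effect; cells exposed to compound for 40 hours at 37 °C; potency reflects cytotoxicity seen as loss of intracellular ATP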); settings: MRC5 lung fibroblast viability, qHTS
Method in brief: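 MRC5 normal human lung fibroblasts (1500/well) were treated with compounds for 40 hr at 37 °C in complete medium, and viable cells were measured as intracellular ATP by CellTiter-Glo luminescence. AC50 came from Hill fits, normalized to DMSO and 100 uM tamoxifen.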

[4] = Cell Viability - SK-N-SH (AID 435; calls by dose curve;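 also: potency is read from the fitted curve at half-maximal effect; compound exposure lasted 40 h at 37 °C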); settings: SK-N-SH neuroblastoma cell viability qHTS
Method in brief: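 Luminescent ATP signal served as the viability read-out after 40 hours of compound treatment of human neuroblastoma SK-N-SH cells. Concentration-response data, scaled between DMSO and 100 uM tamoxifen, gave AC50 values by standard Hill modeling.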

[5] = Cell Viability - HUV-EC-C (AID 542); also: % is scaled to controls: 0 for no effect and ±100 for the full control effect; nearly all actives have a fitted effect of over 35% in size
Method in brief: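 Decrease in cellular ATP, quantified by luciferase luminescence, reflects toxicity in normal human vascular endothelial HUV-EC-C cells given compound for 40 hr in complete culture medium. Values are AC50s from concentration-response curves.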

[6] = Cell Viability - SH-SY5Y (AID 544); settings: SH-SY5Y neuroblastoma cell viability; viability change, negative = cytotoxic: at 92.2 µM (top of the series);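 also: 0% = DMSO alone and -100% = 100 µM tamoxifen; nearly all actives have a fitted effect of over 55% in size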
Method in brief: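 Cytotoxicity is scored as a concentration-dependent fall in intracellular ATP in human SH-SY5Y cells treated 40 hr in complete culture medium. Potency is expressed as AC50 from a Hill equation fit.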

[7] = Cell Viability - Renal Proximal Tubule (AID 545); settings: renal proximal tubule cells viability; at 91.7 µM (top of the series), primary cells of rat origin unless noted;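 also: 0% = DMSO only and -100% = 100 µM tamoxifen; nearly all actives have a fitted effect of over 40% in size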
Method in brief: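 Luminescent ATP signal (CellTiter-Glo) served as the viability read-out after 40 hr compound exposure of freshly isolated rat proximal tubule cells at 37 °C. Concentration-dependent ATP loss was fitted with the Hill equation to give AC50.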

[8] = Cell Viability - Mesenchymal (AID 546);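 also: cells exposed to compound for 40 hours before reading; 0% = DMSO only and -100% = 100 µM tamoxifen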
Method in brief: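 Normal human renal glomerulus-derived kidney mesenchymal cells, 1000 per well in complete medium, were treated with compounds for 40 hr at 37 °C. Viability was read as intracellular ATP by CellTiter-Glo luminescence; AC50 values came from Hill-equation fits of qHTS concentration-response data.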

[9] = Cellular Toxicity (caspase-3) HepG2 (AID 654);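 also: cells exposed to compound for 16 hours before reading; 0% = DMSO alone and 100% = caspase signal from 100 µM tamoxifen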
Method in brief: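 qHTS, HepG2, 1500 cells/well, complete medium; cpd 16 h 37 °C; Caspase-Glo 3/7, 20 min RT; lum. Norm: DMSO vs 100 uM tamoxifen; AC50 Hill fit.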

[10] = Cellular Toxicity (caspase-3) HUV-EC-C (AID 656);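 also: 0% = DMSO basal and 100% = 100 µM tamoxifen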
Method in brief: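 qHTS; HUV-EC-C, 1000 cells/well; 5 hr settle, 16 hr cmpd, 37°C; Caspase-Glo 3/7, 20 min RT; luminescence. Norm: DMSO = 0%, tamoxifen 100 uM = 100%. Hill-fit AC50.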

[11] = Cellular Toxicity (caspase-3) SHSY5Y (AID 657);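 also: cells exposed to compound for 16 hours at 37 °C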
Method in brief: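 qHTS, SH-SY5Y, 1500 cells/well, 5 h pre-incubation 37 °C; compound 16 h 37 °C; Caspase-Glo 3/7 1 h RT; luminescence. Norm.: DMSO = 0, 10 uM staurosporine = 100%. Hill fit → AC50.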

[12] = Cellular Toxicity (caspase-3) BJ (AID 658);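 also: cells exposed to compound for 16 hours; 0% = DMSO basal and 100% = 10 µM staurosporine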
Method in brief: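 Luminescent aminoluciferin-substrate cleavage reports caspase 3/7 activity in normal human BJ fibroblasts after 16 hr compound exposure at 37 °C. Normalized to DMSO (basal) and 10 uM staurosporine (100%); AC50 from Hill fit of concentration-response.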

[13] = Cellular Toxicity (caspase-3) MRC-5 (AID 659);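 also: 0% = DMSO basal and 100% = 10 µM staurosporine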
Method in brief: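 Luminescence from caspase-cleaved aminoluciferin substrate (Caspase-Glo 3/7, 1 hr RT) reports caspase 3/7 activity in MRC-5 lung fibroblasts after 16 hr compound exposure. Normalized to DMSO basal and 10 uM staurosporine as 100%; AC50 from Hill fits.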

[14] = Cellular Toxicity (caspase-3) Mesangial (AID 660);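 also: combined caspase 3 and 7 activity read by Caspase-Glo luminescence; cells exposed to compound for 16 h before the caspase read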
Method in brief: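 Concentration-response qHTS: compound-induced rise in caspase 3/7 luminescence in human mesangial cells after 16 h, normalized to DMSO and 100 uM tamoxifen controls.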

[15] = Cellular Toxicity (caspase-3) SK-N-SH (AID 661);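 also: cells exposed to compound for 16 hours; 0% = DMSO basal and 100% = 10 µM staurosporine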
Method in brief: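 Caspase 3/7 activation is measured as a luminescence increase from aminoluciferin released by substrate cleavage in SK-N-SH cells after 16 hr compound treatment; values are AC50 from concentration-response curves.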

[16] = Cellular Toxicity (caspase-3) Renal Proximal Tubule (AID 667); settings: renal proximal tubule cells; at 91.7 µM (top of the series), primary cells freshly taken from rat, solvent-only wells 0%, staurosporine 100% unless noted;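 also: cells exposed to compound for 16 hours at 37 °C before detection; 0% = DMSO basal and 100% = 10 µM staurosporine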
Method in brief: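 AC50 derived by standard Hill fit of concentration-response data, normalized between DMSO basal and 10 uM staurosporine as 100% stimulation. Cells: primary rat kidney proximal tubule, 16 h treatment at 37 °C.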

[17] = qHTS Assay for Identification of Small Molecule Inducers of Hypoxia Response (AID 2120; active = well fitted curve in the direction sought with a large enough effect in the signal ratio, with a control signal flat, not every such curve was filed as active; the % refers to the signal ratio; also: 0% is about no effect)
Method in brief: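 Induction of beta-lactamase reporter activity was measured in CellSensor HRE-bla ME-180 cells after 17 h compound treatment at 37 degrees C, using CCF4 substrate and the 460nm/530nm emission ratio to derive AC50 values.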

[18] = molecular target: Peroxisome proliferator-activated receptor alpha (Homo sapiens) (UniProt Q07869); assay: qHTS assay for small molecule agonists of the peroxisome proliferator-activated receptor alpha (PPARalpha) signaling pathway (AID 651778); settings: PathHunter PPARalpha complementation, chemiluminescence, 6 h; stronger effect = higher value; also: % of control where 0% means no effect
Method in brief: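 Cells plated at 2,000/well and held overnight at 37 C, 5% CO2, then compound added by pin tool for 6 hr; after PathHunter detection reagent and 60 min at room temperature, chemiluminescence from enzyme complementation was read.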

[19] = molecular target: Cytochrome P450 3A4 (Homo sapiens) (UniProt P08684); assay: qHTS Assay for Inhibitors and Substrates of Cytochrome P450 3A4 (AID 884); also: % is scaled to controls: 0 for no effect and ±100 for the full control effect; nearly all actives have a fitted effect of over 50% in size
Method in brief: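 20 nM human CYP3A4 with 25 uM Luciferin-PPXE (at KM) in 200 mM KPO4, preincubated 10 min with compound; NADPH regeneration started a 60 min RT reaction. Luciferin detected by luminescence, normalized to 57 uM ketoconazole as full inhibition.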

Chain of Peroxisome proliferator-activated receptor alpha (Homo sapiens) (Q07869 whole entry, looked up): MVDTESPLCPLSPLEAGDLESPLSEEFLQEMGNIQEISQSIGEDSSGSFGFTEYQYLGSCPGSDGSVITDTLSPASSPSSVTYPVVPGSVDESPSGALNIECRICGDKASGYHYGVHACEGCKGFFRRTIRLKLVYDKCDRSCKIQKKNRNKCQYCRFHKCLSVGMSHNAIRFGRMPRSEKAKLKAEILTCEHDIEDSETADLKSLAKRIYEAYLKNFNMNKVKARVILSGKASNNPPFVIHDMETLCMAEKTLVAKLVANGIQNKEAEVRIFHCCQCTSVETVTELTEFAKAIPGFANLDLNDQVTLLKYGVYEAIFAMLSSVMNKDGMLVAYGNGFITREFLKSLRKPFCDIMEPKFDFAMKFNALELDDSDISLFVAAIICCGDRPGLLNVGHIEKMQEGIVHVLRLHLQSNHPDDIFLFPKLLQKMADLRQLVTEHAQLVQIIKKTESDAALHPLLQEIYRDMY
Chain of Cytochrome P450 3A4 (Homo sapiens) (P08684 whole entry, looked up): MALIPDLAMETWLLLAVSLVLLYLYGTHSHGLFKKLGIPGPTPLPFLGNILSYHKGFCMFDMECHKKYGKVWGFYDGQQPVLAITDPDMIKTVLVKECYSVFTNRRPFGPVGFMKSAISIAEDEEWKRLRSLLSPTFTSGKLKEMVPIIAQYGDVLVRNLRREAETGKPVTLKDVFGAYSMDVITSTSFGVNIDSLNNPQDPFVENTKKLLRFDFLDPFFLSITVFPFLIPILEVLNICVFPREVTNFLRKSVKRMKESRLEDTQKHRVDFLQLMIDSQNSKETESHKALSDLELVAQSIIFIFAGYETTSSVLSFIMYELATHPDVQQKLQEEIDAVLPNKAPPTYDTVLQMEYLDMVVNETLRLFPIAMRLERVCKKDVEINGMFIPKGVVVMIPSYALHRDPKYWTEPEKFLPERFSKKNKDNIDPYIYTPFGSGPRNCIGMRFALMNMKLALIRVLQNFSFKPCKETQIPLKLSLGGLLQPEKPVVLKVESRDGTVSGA

CCCCOCCOP(=O)(OCCOCCCC)OCCOCCCC
inactive: Potency [1] > 92 µM | Potency [2] > 92 µM | Potency [3] > 92 µM | Potency [4] > 92 µM | Potency [5] | Potency [6] | activity change, negative = cytotoxicity [7] 5.24% [at 91.7 µM] | outcome [8] | outcome [9] | outcome [10] | outcome [11] | outcome [12] | outcome [13] | outcome [14] | outcome [15] | caspase-3 activation [16] -4.16% [at 91.7 µM] | outcome [17] | max response [18] 5.47% and -1.69%

Brc1ccc(Oc2cc(Br)c(Br)cc2Br)c(Br)c1
inactive: Potency [1] > 92 µM | Potency [2] > 92 µM | Potency [3] > 92 µM | Potency [4] > 92 µM | Potency [5] | Potency [6] | activity change, negative = cytotoxicity [7] -20.3% [at 91.7 µM] and -14.3% [at 91.7 µM] | outcome [8] | outcome [9] | outcome [10] | outcome [11] | outcome [12] | outcome [13] | outcome [14] | outcome [15] | caspase-3 activation [16] 12.3% [at 91.7 µM] and -6.38% [at 91.7 µM] | Potency [19] | outcome [17] | max response [18] 8.87% and 4.12% and 3.75%

COc1ccc(N)cc1
inactive: Potency [1] > 92 µM | Potency [2] > 92 µM | Potency [3] > 92 µM | Potency [4] > 92 µM | Potency [5] | Potency [6] | activity change, negative = cytotoxicity [7] 0.402% and -5.11% | outcome [8] | outcome [9] | outcome [10] | outcome [11] | outcome [12] | outcome [13] | outcome [14] | outcome [15] | caspase-3 activation [16] 4.4% and -11% | Potency [19] | outcome [17] | max response [18] -0.77% and -1.08%

CC(=O)[O-].CC(=O)[O-].O.O.O.[Pb+2]
inactive: Potency [1] > 92 µM | Potency [2] > 92 µM | Potency [3] > 92 µM | Potency [4] > 92 µM | Potency [5] | Potency [6] | activity change, negative = cytotoxicity [7] -5.61% and -0.959% | outcome [8] | outcome [9] | outcome [10] | outcome [11] | outcome [12] | outcome [13] | outcome [14] | outcome [15] | caspase-3 activation [16] -9.48% and -1.66% | Potency [19] | outcome [17] | max response [18] -4.64% and -4.52%

CC(Cl)Cl
inactive: Potency [1] > 92 µM | Potency [2] > 92 µM | Potency [3] > 92 µM | Potency [4] > 92 µM | Potency [5] | Potency [6] | activity change, negative = cytotoxicity [7] -11.4% | outcome [8] | outcome [9] | outcome [10] | outcome [11] | outcome [12] | outcome [13] | outcome [14] | outcome [15] | caspase-3 activation [16] -1.5% | Potency [19] | outcome [17] | max response [18] 4.62%

CN=C=S
inactive: Potency [1] > 92 µM | Potency [2] > 92 µM | Potency [3] > 92 µM | Potency [4] > 92 µM | Potency [5] | Potency [6] | activity change, negative = cytotoxicity [7] -2.52% | outcome [8] | outcome [9] | outcome [10] | outcome [11] | outcome [12] | outcome [13] | outcome [14] | outcome [15] | caspase-3 activation [16] -3.52% | Potency [19] | outcome [17] | max response [18] -2.7% and -1.5%

OCC(Br)CBr (stereo unspecified)
inactive: Potency [1] > 92 µM | Potency [2] > 92 µM | Potency [3] > 92 µM | Potency [4] > 92 µM | Potency [5] | Potency [6] | activity change, negative = cytotoxicity [7] 0.652% | outcome [8] | outcome [9] | outcome [10] | outcome [11] | outcome [12] | outcome [13] | outcome [14] | outcome [15] | caspase-3 activation [16] 0.653% | outcome [17] | max response [18] -5.97%
